Among the data in PubChem BioAssay AID1159580 (chemical genetic matrix, 2015) are normalized growth values, retold here.

The test can be described thus: chemical genetic growth profiling, strain panel (AID 1159580).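 Note: tested at 20 µM; growth read once vehicle control cultures reached saturation at 30 °C; 1 = growth at the plate median or of vehicle wells; lower values mean less growth of the strain.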 The note with it: S. cerevisiae deletion strains, growth OD.

Each structure is given as a SMILES string. Screen size: about 5,500 compounds; about 2,000 (36%) were called active. Inconclusive results (about 18%) are left out. This is one part of the list. Values without a mark were called inactive. Cut-off read from the data, not from the text of the source: active = normalized growth mostly below about 0.91 (no sharp cut-off); inconclusive = no clear call, values can overlap the other calls; inactive = mostly above about 0.92.

Take `COC1=C(OC)C(=O)c2ccccc2C1=O`: the normalized growth reads like this: (locus YAL040C, strain CLN3, hits give low values) 0.962; (locus YDR363W, strain ESC2, hits give low values) 0.734 (active); (locus YER002W, strain NOP16, hits give low values) 0.985; (locus YGR078C, strain PAC10, hits give low values) 0.995; (locus YJR075W, strain HOC1, hits give low values) 0.998; (locus YMR263W, strain SAP30, hits give low values) 1.02. Besides, the normalized growth reads like this: (locus YMR307W, strain GAS1, hits give low values) 0.886 (active); (locus YNL153C, strain GIM3, hits give low values) 0.703 (active); (locus YNL175C, strain NOP13, hits give low values) 0.978; (locus YNL197C, strain WHI3, hits give low values) 0.941; (locus YNL224C, strain SQS1, hits give low values) 0.977; (locus YOR083W, strain WHI5 (second series), hits give low values) 0.883.
